Inconclusive results are not listed. Calls of active or inactive are those of the source. Rule as the data show it, unless noted: active = inhibition above about 80%; inactive = the rest.
Tests used:
[1] = growth inhibition of DIPG cells – cell-based, MIPE5.0 library, qHTS (AID 1347068; cut-off not given, nearly all actives have IC50 up to about 30 µM); conditions: SU-DIPG-XXV viability
[2] = growth inhibition, single agent or in combination, cell-based, chromothripsis tumors, cisplatin or BGB combos (AID 1671449); conditions: LFS_MB_P medulloblastoma cells;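 also: cells exposed for 96 hours; 0% = vehicle DMSO and 100% = killing by high DMSO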
[3] = growth inhibition, single agent and combos, cell-based, chromothripsis tumors, cisplatin or BGB combos (AID 1671450); conditions: HDN33 neuroblastoma cells, stronger effect = higher value;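 also: cells exposed to compound for four days; 0% = vehicle DMSO and 100% = cell killing by high DMSO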
[4] = growth inhibition, single agents and combos, ICB984, cell-based, cisplatin or BGB combos, synergistic combos for chromothripsis tumors (AID 1671451; call rule not given here;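 also: cells exposed for 96 hours before readout; 0% = vehicle DMSO and 100% = killing by high DMSO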); conditions: ICB984 medulloblastoma cells, drug combinations, stronger effect = higher value
[5] = growth inhibition, single agents and combos, LFS_MB_1R, cell-based, cisplatin or BGB combos, synergistic combos for chromothripsis tumors (AID 1671452); conditions: LFS_MB_1R medulloblastoma cells, stronger effect = higher value;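 also: cells exposed for 96 hours before readout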
[6] = growth inhibition, single agents and combos, HTB85, cell-based, BGB or cisplatin IC20 combos, synergistic combos for chromothripsis tumors (AID 1671453); conditions: HTB85 osteosarcoma cells, drug combinations, stronger effect = higher value;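 also: cells exposed for 96 hours before readout; 0% = vehicle DMSO and 100% = high DMSO killing control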
[7] = growth inhibition, single agents and combos, CRL2098, cell-based, BGB or cisplatin IC20 combos, synergistic combos for chromothripsis tumors (AID 1671454); conditions: CRL2098 osteosarcoma cells, drug combinations, stronger effect = higher value;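 also: cells exposed for 96 h before readout; 0% = vehicle DMSO and 100% = killing by high DMSO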
[8] = growth inhibition, single agents and combos, HD-MB03, cell-based, BGB or cisplatin IC20 combos, synergistic combos for chromothripsis tumors (AID 1671455; in the data active = inhibition above about 83%;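 also: 0% = vehicle DMSO and 100% = high DMSO as cytotoxic control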); conditions: HD-MB03 medulloblastoma cells, stronger effect = higher value
[9] = growth inhibition, single agents and combos, UWB1.289, cell-based, BGB or cisplatin combos, synergistic combos for chromothripsis tumors (AID 1671456); conditions: UWB1.289 ovarian carcinoma cells, stronger effect = higher value;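 also: cells exposed to compound for four days; 0% = vehicle DMSO and 100% = killing by high DMSO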
[10] = growth inhibition, single agents and combos, LFS_MB_2R, cell-based, cisplatin combos, synergistic combos for chromothripsis tumors (AID 1671457); conditions: LFS_MB_2R medulloblastoma cells, stronger effect = higher value;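 also: cells exposed to compound for four days before readout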
[11] = growth inhibition, MDA-MB-436, cell-based, BGB or cisplatin combos, synergistic combos for chromothripsis tumors (AID 1671458; call rule not given here;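 also: cells exposed for 96 hours; 0% = vehicle DMSO and 100% = killing by high DMSO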); conditions: MDA-MB-436 breast carcinoma growth inhibition, drug combinations, stronger effect = higher value
[12] = UWB1.289_BRCA1 ovarian cancer growth, cell-based, BGB or cisplatin combinations (AID 1671459); conditions: UWB1.289 BRCA1 ovarian carcinoma, drug combinations, stronger effect = higher value
[13] = drug combination toxicity in non-malignant astrocytes – cell-based, BGB or cisplatin IC20 combos, cytotoxicity control for chromothriptic childhood tumor combination screen (AID 1671460); conditions: Human astrocytes, viability inhibition, drug combinations, at 0.5 µM, stronger effect = higher value;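 also: cells exposed to compounds for 96 hours before viability readout; 0% = vehicle and 100% = killing control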
[14] = BT084 cell growth, single and combined drugs, ICGC_MB145, cisplatin and BGB IC40 combos (AID 1671461); conditions: BT084 medulloblastoma cells, drug combinations, stronger effect = higher value;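 also: cells exposed to drugs for 96 hours; 0% = vehicle DMSO and 100% = high DMSO full killing control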
[15] = RCMB18 cell growth, single agent and combined, cisplatin and BGB IC40 combos (AID 1671462); conditions: RCMB18 medulloblastoma cells, stronger effect = higher value;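 also: cells exposed to compound for four days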
[16] = CRL1545 cell growth, single agent and combined, cisplatin and BGB IC20 combos (AID 1671464); conditions: CRL1545 osteosarcoma cells, stronger effect = higher value;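 also: cells exposed to compound for 96 hours before readout; 0% = vehicle DMSO and 100% = high DMSO killing control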
[17] = measured here: combination with BGB IC40, at 0.05 µM
[18] = measured here: with BGB IC20 combination, at 0.5 µM
[19] = measured here: with cisplatin IC20 combination, at 0.5 µM
[20] = measured here: combination with cisplatin, at 0.5 µM
[21] = measured here: combination with cisplatin, at 5 µM

## CS(=O)(=O)c1ccc(-c2nnc(/C=C/c3nnc(-c4ccc(C#N)cc4)o3)n2-c2ccccc2Cl)nc1
[1]
  outcome: inactive
[2]; at 0.5 µM, stronger effect = higher value
  inhibition: 1.48% (inactive)
[2]; measured here: combination with BGB IC20, at 0.005 µM
  inhibition: 2.99%
[2]; measured here: combination with BGB IC40, at 0.005 µM
  inhibition: 6.48%
[2]; [17]
  inhibition: 30.7%
[2]; measured here: combination with cisplatin, at 0.5 µM, stronger effect = higher value
  inhibition: -5.01%
[2]; measured here: combination with cisplatin, at 5 µM, stronger effect = higher value
  inhibition: -36.6%
[3]; BGB combo, at 5 µM
  inhibition: 21%
[3]; at 0.5 µM
  inhibition: 30.9% (inactive)
[3]; cisplatin combo, at 5 µM
  inhibition: 23.5%
[3]; [18]
  inhibition: 33.7%
[3]; [19]
  inhibition: 23.2%
[3]; single agent, at 5 µM
  inhibition: 31.3%
[4]; BGB IC20 combo, at 0.005 µM
  inhibition: -3.28%
[4]; BGB IC40 combo, at 0.005 µM
  inhibition: -14.7%
[4]; BGB IC40 combo, at 0.05 µM
  inhibition: -5.67%
[4]; at 0.5 µM
  inhibition: -26.5% (inactive)
[4]; cisplatin combo, at 0.05 µM
  inhibition: -9.85%
[4]; cisplatin combo, at 0.5 µM
  inhibition: -33.8%
[4]; cisplatin combo, at 5 µM
  inhibition: -19.1%
[4]; measured here: 5 uM single agent, at 5 µM
  inhibition: -5.85%
[5]; at 0.5 µM
  inhibition: -3.64% (inactive)
[5]; [17]
  inhibition: 0.706%
[5]; [20]
  inhibition: -21.2%
[5]; [21]
  inhibition: -35.8%
[6]; at 0.5 µM
  inhibition: 15.7% (inactive)
[6]; measured here: with BGB IC20, at 0.5 µM
  inhibition: 7.63%
[6]; measured here: with BGB IC20, at 5 µM
  inhibition: -0.396%
[6]; measured here: with cisplatin IC20, at 0.5 µM
  inhibition: 4.78%
[6]; measured here: with cisplatin IC20, at 5 µM
  inhibition: 9.69%
[6]; single agent, at 5 µM
  inhibition: 38.8%
[7]; at 0.5 µM
  inhibition: 7.89% (inactive)
[7]; measured here: combination with BGB at IC20, at 0.5 µM
  inhibition: 3.4%
[7]; measured here: combination with cisplatin at IC20, at 0.5 µM
  inhibition: 15.6%
[8]; at 0.5 µM
  inhibition: 11.5% (inactive)
[8]; measured here: combo with BGB at IC20, at 0.5 µM
  inhibition: 0.481%
[8]; measured here: combo with cisplatin at IC20, at 0.5 µM
  inhibition: 19.9%
[9]; at 0.5 µM
  inhibition: 15.3% (inactive)
[9]; measured here: inhibition with BGB combination, at 0.05 µM
  inhibition: 0.045%
[9]; measured here: inhibition with cisplatin combination, at 0.05 µM
  inhibition: 15.1%
[10]; at 0.5 µM
  inhibition: -0.5% (inactive)
[10]; [20]
  inhibition: 14.1%
[10]; [21]
  inhibition: -1.82%
[11]; at 0.5 µM
  inhibition: 7.83% (inactive)
[11]; measured here: BGB combination, at 0.5 µM
  inhibition: -1.04%
[11]; measured here: BGB combination, at 5 µM
  inhibition: -5.11%
[11]; measured here: cisplatin combination, at 0.5 µM
  inhibition: 9.17%
[11]; measured here: cisplatin combination, at 5 µM
  inhibition: 11.5%
[12]; BGB combination, concentration series, at 5 µM
  inhibition: 22.9%
[12]; at 0.5 µM
  inhibition: 12.5% (inactive)
[12]; cisplatin combination, concentration series, at 5 µM
  inhibition: 17.8%
[13]
  inhibition: 40.8% (inactive)
[13]; measured here: combo with BGB IC20
  inhibition: 29.7%
[13]; measured here: combo with cisplatin IC20
  inhibition: 52.2%
[14]; at 0.5 µM
  inhibition: -12.2% (inactive)
[14]; cisplatin combination, at 0.5 µM
  inhibition: 3.06%
[14]; cisplatin combination, at 5 µM
  inhibition: 6.23%
[14]; measured here: BGB IC40 combination 0.05 uM, at 0.05 µM
  inhibition: -3.22%
[14]; single agent, at 5 µM
  inhibition: -30%
[15]; at 0.5 µM
  inhibition: 3.73% (inactive)
[15]; cisplatin combo, at 5 µM
  inhibition: 7.03%
[15]; measured here: BGB IC40 combination, at 0.05 µM
  inhibition: -6.83%
[15]; [20]
  inhibition: 19.3%
[15]; single agent, at 5 µM
  inhibition: -0.278%
[16]; at 0.5 µM
  inhibition: -40.3% (inactive)
[16]; [18]
  inhibition: -43.6%
[16]; [19]
  inhibition: -38.6%
[16]; single agent, at 0.05 µM
  inhibition: -1.31%
[16]; single agent, at 5 µM
  inhibition: -32.2%

From PubChem BioAssay
